About 83,000 compounds went through this panel and 20% of them were active in at least one assay; those are over-represented in the sample as a whole.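 In brief: 96-well plates, 48 h treatment, single concentration, percent growth endpoint.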 A number with no mark means an inactive call. Activity calls are given as the source filed them. How the source made its calls: active means growth percent below 10; inactive means the rest.
Key:
Assay in all cases: NCI-60 one-dose screen, 48 h (100 = growth as untreated, 0 = no growth, -100 = all killed)
Settings in all cases: 10 µM unless noted
[1] = test system: HCT-15 colon
[2] = test system: HT29 colon
[3] = test system: SNB-75 CNS
[4] = test system: SNB-19 CNS
[5] = test system: U251 CNS
[6] = test system: PC-3 prostate
[7] = test system: SK-MEL-5 melanoma
[8] = test system: UACC-62 melanoma
[9] = test system: LOX IMVI melanoma
[10] = test system: SK-MEL-28 melanoma

SMILES | growth [1] | growth [2] | growth [3] | growth [4] | growth [5] | growth [6] | growth [7] | growth [8] | growth [9] | growth [10]
COc1ccccc1/C=N\Nc1ccc([N+](=O)[O-])cn1 | 102% | 107% | 110% | 103% | 101% | 98.8% | 102% | 100% | 98.5% | 120%
CCCCCCCC/C=C/CCCCCCCC1=NC(C)(C)CN1C(C)C | -45.1% (active) | -51.3% (active) | 25.5% | 46.4% | -76.1% (active) | -74.4% (active) | -86.3% (active) | -60.5% (active) | -81.2% (active) | -82.8% (active)
O=C1CCCN1C1CCN2CCCc3cccc1c32 (stereo not given) | 102% | 94.4% | 105% | 100% | 103% | 91.3% | 110% | 93.6% | 101% | 115%
Cc1ccc(NC(=O)c2cc(NCc3cc(O)ccc3O)ccc2O)cc1 | 86.3% | 82.9% | 97.8% | 99.8% | 95.4% | 74% | 88.6% | 81.9% | 94.7% | 108%
CC1OC(n2c3ccccc3c3c4c(c5c6ccccc6[nH]c5c32)C(=O)N(CCN2CCOCC2)C4=O)CC(O)C1O (stereo not given) | 26.5% | 13.4% | 5.86% (active) | 21.5% | 10.4% | 34% | 5.46% (active) | 21.1% | 2.7% (active) | 67.6%
Cc1ccc(NC(=O)c2sc3nc4c(cc3c2N)C(=O)CCC4)cc1Cl | 97.3% | 97.5% | 110% | 114% | 97.9% | 104% | 102% | 108% | 99.2% | 108%
Cc1ccncc1NC=O | 104% | 111% | 103% | 102% | 101% | 99% | 101% | 101% | 104% | 112%
O=C(NCCN1CCCC1)n1cc(-c2ccncc2)c(-c2cc(O)cc(Cl)c2)n1 | 88.6% | 90.1% | 110% | 98.5% | 82.9% | 103% | 62.9% | 34.6% | 79.7% | 36.7%
COc1cc(/C=C/c2cc(/C=C/c3ccc(O)c(OC)c3)n(C(=O)Nc3ccc(F)c(Cl)c3)n2)ccc1O | 6.64% (active) | -33.6% (active) | -12.6% (active) | 4.42% (active) | -1.59% (active) | -14.3% (active) | -73.9% (active) | -37.4% (active) | -20.9% (active) | 7.89% (active)
CCCCSc1ncnc2c1ncn2C1CCCCO1 (stereo not given) | 102% | 109% | 104% | 103% | 99.9% | 99.5% | 104% | 99.6% | 101% | 119%
Cc1cccc2nc3ccccc3c(Nc3ccc(NS(C)(=O)=O)cc3)c12 | 37.2% | 46% | 68.3% | 59.7% | 15.8% | 66.7% | 48.3% | 63.4% | 33.8% | 73%
COc1cc(CN(CCC(O)N2CCCC2=O)Cc2ccc3c(c2)OCO3)cc(OC)c1OC (stereo not given) | 97.5% | 98.3% | 93.7% | 99.5% | 102% | 89.5% | 111% | 101% | 94.9% | 117%
COc1ccc(C(=O)OC2C(OC3C(O)COC(O[C@H]4C[C@H]5[C@@H]6CC=C7C[C@@H](O)CC[C@]7(C)[C@H]6CC[C@]5(C)[C@H]4[C@H](C)C(=O)CCC(C)C)C3OC(N)=O)OCC(O)C2O)cc1 (stereo not given in full) | 6.08% (active) | 4.99% (active) | -10% (active) | -28.2% (active) | -53.3% (active) | -28.1% (active) | -86.8% (active) | -57.7% (active) | -58.3% (active) | -59.1% (active)

Source: PubChem BioAssay (NCI)
